# What was measured:
# Conditions in all cases: concentration: 1 μM,replicates: in singlicate; n = 1
# [1] = tested on: JAK1(JH2domain-pseudokinase)
# [2] = tested on: JAK2(JH1domain-catalytic)
# [3] = tested on: JAK3(JH1domain-catalytic)
# [4] = tested on: T1, JNK1
# T1 construct: gene MAPK8
# [5] = tested on: T2, JNK2
# T2 construct: gene MAPK9
# [6] = tested on: T3, JNK3
# T3 construct: gene MAPK10
# [7] = tested on: KIT-autoinhibited
# [8] = tested on: KIT
# [9] = tested on: LATS1
# [10] = tested on: LATS2
# [11] = tested on: LCK
# [12] = tested on: LIMK1
# [13] = tested on: LIMK2
# [14] = tested on: T4, LKB1
# T4 construct: gene STK11
# [15] = tested on: T5, LOK
# T5 construct: gene STK10
# [16] = tested on: LRRK2
# [17] = tested on: LTK
# [18] = tested on: LYN
# [19] = tested on: T6, LZK
# T6 construct: gene MAP3K13
# [20] = tested on: MAK
# 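Note: KINOMEscan kinase panel screen.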
SMILES,%Inh [1] [%],%Inh [2] [%],%Inh [3] [%],%Inh [4] [%],%Inh [5] [%],%Inh [6] [%],%Inh [7] [%],%Inh [8] [%],%Inh [9] [%],%Inh [10] [%],%Inh [11] [%],%Inh [12] [%],%Inh [13] [%],%Inh [14] [%],%Inh [15] [%],%Inh [16] [%],%Inh [17] [%],%Inh [18] [%],%Inh [19] [%],%Inh [20] [%]
O=C(Nc1cccc(Oc2ccc3nccn3n2)c1)Nc1cccc(C(F)(F)F)c1,0,9,25,0,0,0,68,100,0,0,71,0,25,0,64,21,0,42,0,38
CC(=O)c1c(-c2ccncc2)[nH]c(-c2ccncc2)c1C [GW493036],0,20,0,25,8,11,0,0,7,4,0,0,1,0,0,26,0,0,42,34
Nc1nccc(-c2ccc3c(N)n[nH]c3c2)n1 [GSK1034945],29,17,14,20,10,0,0,6,0,0,0,0,12,4,0,0,8,0,0,81
CCn1c(-c2nonc2N)nc2cncc(Br)c21 [SB-738004],0,34,62,0,0,2,55,32,0,79,0,0,5,19,9,45,0,13,41,28
C[C@@H]1CNc2c(sc3ccc4nc(-c5ccc(O)cc5)ccc4c23)C(=O)N1,36,53,94.6,18,0,6,0,54,17,13,0,4,0,0,19,93.5,83,4,0,46
Cn1ccc2ncnc(Oc3ccc(NC(=O)Nc4ccnc(C(F)(F)F)c4)c(Cl)c3)c21,1,0,2,0,0,0,22,99.8,11,0,0,16,0,8,94,0,100,6,7,5
O=c1[nH]cc(-c2ccc(O)cc2)c2sc(-c3ccncc3)cc12 [GSK1033723],0,33,51,0,0,0,0,27,0,24,7,0,23,13,0,0,0,0,4,31
NC(=O)c1ccc(-c2cc3ncnc(SCC(=O)O)c3s2)cc1,50,0,22,22,0,0,22,68,0,0,2,0,21,18,0,11,0,23,2,45
Cn1ccc2ncnc(Oc3ccc(NC(=O)Nc4cccc(C(F)(F)F)c4)c(F)c3)c21,7,6,29,11,0,0,75,100,15,0,75,0,2,0,99.9,31,84,24,0,27
CN(c1ccccc1CNc1nc(Nc2ccc3c(c2)CC(=O)N3)ncc1C(F)(F)F)S(C)(=O)=O,66,98.6,99.2,64,66,63,0,38,65,76,78,0,0,0,57,20,81,26,0,16
CNC(=O)c1ccccc1Nc1nc(Nc2cccc(CS(C)(=O)=O)c2)ncc1C.O=CO [GSK1520489],97.8,98.7,99.9,99.9,99.7,99.9,62,97.8,71,69,99.8,47,0,0,99.8,90,89,95.1,97.3,0
CN1CCN(CCCNc2nccc(-c3c(-c4ccc(F)cc4)nn4cc(C(N)=O)ccc34)n2)CC1 [GW622475],0,0,0,92.1,99.6,99.6,2,66,0,7,51,0,9,0,0,2,39,0,0,50
Cc1cccc2c(-c3ccncc3)c(-c3ccc(F)cc3)nn12.Cl [GW461487],19,0,0,48,90,94,0,4,0,13,19,0,4,4,0,26,100,0,5,26
CS(=O)(=O)c1cccc(CNc2nc(Nc3ccc4c(c3)[C@@H]3C[C@@H]4CNC3=O)ncc2C(F)(F)F)c1,91.1,98.4,100,38,30,46,39,42,24,45,0,0,0,12,81,72,5,25,0,0
Cl.Nc1n[nH]c2cc(-c3ccccn3)ccc12 [GSK2189892],14,31,0,0,0,0,0,4,0,9,12,0,0,12,0,0,0,0,0,29
N#Cc1cccc(C(=O)NC2CCN(c3ccnc(Nc4ccc(F)cc4)n3)C2)c1 (stereo not shown) [GSK1379708],0,16,0,26,34,17,0,9,0,0,22,0,0,0,0,0,0,0,0,18
Cn1cc(-c2cccc3c(N)c(C(N)=O)nnc23)cn1,61,32,38,14,5,8,16,5,3,0,5,2,7,0,15,57,29,12,0,0
O=C1NCCc2[nH]c(-c3ccncc3)cc21,26,73,87,30,24,45,0,14,23,34,9,5,2,0,6,31,0,0,2,21
Cn1ccc2ncnc(Oc3ccc(NC(=O)Nc4cnn(C(C)(C)C)c4)c(Cl)c3)c21,0,11,15,2,10,0,35,99.8,100,2,71,1,8,9,99.9,0,12,71,0,0
C[C@@H](Oc1cc(-n2cnc3cc(-c4ccncc4)ccc32)sc1C(N)=O)c1ccccc1Cl [GSK479719],0,58,48,7,10,11,0,64,10,0,54,31,0,0,99.8,4,0,0,0,0
